Only some compounds are listed: those with a hit (about 1.3% of all), similar ones and a draw of the others.
MEX-5 binding: C. elegans MEX-5 TCR-2 RNA binding activity. Q9XUB2. MEX-5/FITC-TCR2 RNA binding, fluorescence polarization; stronger effect = lower value. hit rate 0.38% among 300,000. activity score (negative = inhibition of binding), % at 10 µM;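 active = inhibition past about -25% in most replicates, and total fluorescence under double the plate's negative control median, limit read from the data; inconclusive = replicates evenly split on the limit, or fluorescence at least double controls; inactive = too little inhibition in most replicates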;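 also: 0% = DMSO and -100% = 5 µM competing unlabeled TCR2 RNA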
BCLXL inh: blocks human Bcl-xL binding to Bim BH3 peptide; Q07817; GST-Bcl-xL / FITC-Bim BH3 peptide fluorescence polarization; inhibition, % at 10.9 µM; hit rate 0.7% among 320,000; AID 2129;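 active = inhibition above the mean of all tested compounds plus 3 SD, cutoff set per campaign, cut at about 30% in these data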;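 also: 0% = DMSO wells and 100% = unlabeled Bim-BH3 peptide competitor; inhibitors lower millipolarization by displacing the labeled peptide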
GLD-1 TGE inh: GLD-1-TGE RNA interaction inhibition (C. elegans); Q17339; purified GLD-1 + fluorescein TGE RNA, fluorescence polarization; inhibition, % at 5.96 µM; hit rate 0.44% among 320,000;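 active = percent inhibition above a per-plate cutoff, the plate mean of test compounds plus 3 SD, cut at about 30% in these data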;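 also: 0% = DMSO wells with GLD-1 and probe and 100% = wells lacking GLD-1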
MCL1-BIM inh: MCL1-BIM-BH3 interaction inhibition (human). Q07820. GST-MCL1 / FITC-Bim-BH3 fluorescence polarization. inhibition, % at 10.9 µM. hit rate 0.68% among 320,000. AID 2057;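 active = inhibition above the mean inhibition of all tested compounds plus 3 SD, set per campaign, cut at about 40% in these data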;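 also: 0% = DMSO wells and 100% = unlabeled Bim-BH3 peptide control; higher means more loss of mP so more displacement of Bim peptide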
Target sequence (Q07820 whole entry, looked up): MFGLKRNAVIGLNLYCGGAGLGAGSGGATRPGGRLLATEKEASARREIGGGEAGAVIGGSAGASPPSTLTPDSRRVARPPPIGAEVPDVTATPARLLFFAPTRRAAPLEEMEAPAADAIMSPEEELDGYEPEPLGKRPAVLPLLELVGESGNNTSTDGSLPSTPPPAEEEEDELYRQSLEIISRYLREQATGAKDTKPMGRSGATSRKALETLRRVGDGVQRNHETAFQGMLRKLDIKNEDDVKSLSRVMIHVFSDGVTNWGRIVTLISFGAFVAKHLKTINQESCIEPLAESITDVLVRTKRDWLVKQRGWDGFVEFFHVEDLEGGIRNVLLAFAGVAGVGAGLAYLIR
EBV gp42 inh: blocks Epstein-Barr virus glycoprotein 42 binding; Fluorescence polarization binding assay, mP read-out; inhibition, % (tested at 21.74 µM); hit rate 0.42% among 220,000; Q1HVG2; AID 1085; in the data active = inhibition above about 50%
Target sequence (Q1HVG2 whole entry, looked up): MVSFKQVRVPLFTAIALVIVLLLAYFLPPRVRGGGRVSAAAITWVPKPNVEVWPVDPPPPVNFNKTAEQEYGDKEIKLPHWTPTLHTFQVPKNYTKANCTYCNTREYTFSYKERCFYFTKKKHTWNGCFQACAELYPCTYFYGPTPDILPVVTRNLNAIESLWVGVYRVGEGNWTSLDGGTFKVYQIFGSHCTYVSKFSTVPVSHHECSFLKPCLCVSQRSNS
GLD-1 TGE cf: confirmation of C. elegans GLD-1 TGE RNA binding inhibitors | AID 2459 | hit rate 10% among 550 | shares compounds with GLD-1 TGE inh | inhibition, % at 5.96 µM | GLD-1/FL-TGE RNA fluorescence polarization, biochemical;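 active = average inhibition across triplicates above the hit cutoff set in the primary screen, cut at about 32% in these data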;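 also: 0% = GLD-1 with RNA probe and DMSO and 100% = wells lacking GLD-1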
The depositor's hits bear a star; ? = inconclusive; . = no result given.

SMILES	MEX-5 binding	BCLXL inh	GLD-1 TGE inh	MCL1-BIM inh	EBV gp42 inh	GLD-1 TGE cf
N#C/C(C(=O)N1CCOCC1)=c1/s/c(=C\c2ccccn2)c(=O)n1-c1ccccc1	-7	43*	33*	43*	8	6
C=CCN1C(=O)N/C(=C/c2ccc(C)o2)C1=O	-4	16	42*	24	-7	-14
COc1cccc(-c2cccc(NC(=O)C3CCN(Cc4cccc(C)n4)CC3)c2)c1	2	-1	-1	-5	.	.
COc1cccc(-c2nnc(NC(=O)C(C)C)o2)c1	1	47*	37*	50*	2	0
COC(=O)c1c(C(=O)OC)c2ccccn2c1C(=O)c1ccccc1	0	4	7	-8	.	.
CC1CCCCN1Cc1c(O)ccc2c(=O)c(-c3ccccc3)coc12 (stereo unspecified)	1	36*	42*	41*	.	-1
COc1ccc2c(c1)CC/C(=C\c1ccc(C)o1)C2=O	-2	43*	39*	48*	-4	-12
Cn1c(N)c(C(=O)CSc2n[nH]c(-c3ccccc3)n2)c(=O)n(C)c1=O	.	4	8	14	.	.
Cc1ccc(C(=O)N2CCN(S(=O)(=O)N3CCCCCC3)CC2)cc1	2	-2	-2	-2	.	.
CCOC(=O)C1=C(C)S/C(=C\N(C)C)C1=O	1	2	9	14	-22	.
COc1ccc(NC(=O)c2cc(=O)c3ccccc3o2)cn1	-3	44*	41*	48*	25	20
N#CC1=C(N)C2=CCCC[C@H]2[C@H](c2ccc(Br)cc2)C1(C#N)C#N	.	40*	37*	38	19	1
O=C(CN1C(=O)CC(c2ccccc2)S(=O)(=O)c2ccccc21)N1CCCCC1 (stereo unspecified)	-2	10	-2	1	-8	.
Cc1ccc(C(=O)N2CCN(S(=O)(=O)c3ccccc3[N+](=O)[O-])CC2)o1	6	-11	0	-7	-16	.
Nc1c(NCCC2=CCCCC2)c(=O)[nH]c(=O)n1Cc1ccccc1	-50*	42*	48*	41*	48	-2
CC(NC(=O)CCN1C(=O)c2ccccc2C1=O)c1ccccc1 (stereo unspecified)	-1	0	-5	-13	.	.
CN1CC2(Cc3c1ccc1ccccc31)C(=O)OC(C)(C)OC2=O	.	25	7	17	17	.
COc1ccccc1OCCCC(=O)Nc1ccc([N+](=O)[O-])cc1Br	0	0	8	1	-1	.
CCOC(=O)C1=C(O)c2ccccc2C(=O)/C1=C\c1ccc(C)cc1	.	37*	57*	43*	-1	-6
COc1cccc(NC2CC(=O)N(CCc3ccccc3)C2=O)c1 (stereo unspecified)	0	-1	-5	-3	-3	.
C=CCN1C=C2C(=O)C(C)(OC(=O)C3CCCC3)C(=O)C=C2C=C1c1ccsc1 (stereo unspecified)	-6	31*	32*	38	-4	3
COc1ccccc1NC(=O)COC(=O)c1ccccc1C(=O)N1CCN(c2ccccc2)CC1	-5	42*	33*	44*	13	4
Cc1cc2occ(CC(=O)N(C)CC(=O)Nc3ccccc3C(F)(F)F)c2cc1C	.	-3	6	-2	.	.
Cc1sc2nc(C(C)(C)C)oc(=O)c2c1C	-4	4	117*	3	-11	-2
Cn1c(=O)c2cc(NCc3ccccc3)nnc2n(C)c1=O	-3	46*	32*	44*	0	5
SMILES	MEX-5 binding	BCLXL inh	GLD-1 TGE inh	MCL1-BIM inh	EBV gp42 inh	GLD-1 TGE cf
COc1ccc(Nc2ccc(N3C(=O)CC(C)C3=O)cc2[N+](=O)[O-])cn1 (stereo unspecified)	-12	42*	38*	42*	13	13
CCOC(=O)c1nn(-c2ccccc2)c(=O)c2c(N)scc12	.	4	7	9	-16	.
CC(=O)OCC1=C(C(=O)O)N2C(=O)C(NC(=O)CCn3nc(C)c(Cl)c3C)C2SC1 (stereo unspecified)	-3	6	-4	6	-7	.
Cc1ccc(C2=Nc3ccccc3NC(C)(c3ccc(C)o3)C2)o1 (stereo unspecified)	0	40*	44*	36	-4	-2
COc1cccc(N(CC(=O)NCC2CCCO2)C(=O)CNS(=O)(=O)c2ccccc2)c1 (stereo unspecified)	2	41*	38*	36	-6	1
CC(=O)Nc1ccc(N2C(=O)c3cccc(NC(C)=O)c3C2=O)cc1	1	2	51*	2	-18	0
O=[N+]([O-])c1c(Nc2ccccn2)cc(Cl)c2nonc12	0	-9	43*	-39	-14	3
O=C(N/N=C/c1cc(Br)cc(Cl)c1O)c1ccc2c(c1)OCO2	-2	-8	0	0	.	.
COc1ccc2[nH]cc(CCNC(=O)c3ccccc3Cl)c2c1	-2	47*	33*	52*	.	5
O=C(OCCN1CCCCC1)c1c[nH]c2ccccc12	.	10	32*	3	.	-4
CC(C)N(Cc1nccn1C)C(=O)CC1C(=O)NCCN1Cc1ccc(F)c(F)c1 (stereo unspecified)	-3	25	38*	26	.	2
N#CC1=C(N)Oc2c(oc(CO)cc2=O)C1c1ccccc1[N+](=O)[O-] (stereo unspecified)	-10	38*	37*	37	23	26
O=C(c1cc2ccccc2oc1=O)N(Cc1ccc2c(c1)OCO2)Cc1ccco1	3	1	2	4	-1	.
COc1cccc(OC)c1C(=O)Nc1ccc(NC(=O)c2ccco2)cc1	-1	4	-6	2	3	.
CCOC(=O)c1cc(C#N)c(N2CCN(c3ccc(OC)cc3)CC2)[nH]c1=O	-2	8	0	14	-13	.
Cn1cc(C(=O)Nc2ccc(C#N)cc2)c2ccccc2c1=O	0	-5	-8	3	.	.
CN1C2C=C3C(C#N)=C(N)C(C#N)(C#N)C(c4ccc(Br)cc4)C3C1CC2 (stereo unspecified)	-4	13	12	10	6	.
COC(=O)CCC(=O)OC1(C)C(=O)C2=CN(Cc3ccccc3)C(c3ccc(OC)cc3)=CC2=C(Br)C1=O (stereo unspecified)	-20	30	17	38	.	.
Cc1cc(=O)oc2c(CN3CCCC3)c(O)c(Cl)cc12	-9	25	30	26	.	.
CCOC(=O)C1CCN(C(=O)c2ccc3c(c2)NC(=O)/C(=C/c2ccccc2)S3)CC1	-7	11	-1	5	.	.
CCOC(=O)c1c(C)nc2sc3c(=O)n(-c4ccc(C(C)=O)cc4)cnc3c2c1-c1ccc(OC)cc1	2	31*	43*	28	-12	0

Screens (PubChem)
